The source holds several records for some structures; these can differ, active in one and inactive in another. The source made the active and inactive calls. How the source made its calls: active means hit-call score of the fitted dose curve at least 0.9, where 1 is the maximum; inactive means score below 0.9.
assay: ATG_TCF_b_cat_CIS: Attagene CIS-FACTORIAL HepG2 Assay for human T-Cell-Factor with beta-catenin (TCF/b-cat) (AID 2282965); details: HepG2 TCF/beta-catenin cis-reporter transcription, actives raise or lower the signal
Procedure: ATG_CIS is a cell-based, multiplexed-readout assay that uses HepG2, a human liver cell line, with measurements taken at 24 hours after chemical dosing in a 24-well plate.ATG_TCF_b_cat_CIS is one of 52 assay component(s) measured or calculated from the ATG_CIS assay. It is designed to make measurements of mRNA induction, a form of inducible reporter, as detected with fluorescence intensity signals by Reverse transcription polymerase chain reaction (RT-PCR) and Capillary electrophoresis technology.Data from the assay component ATG_TCF_b_cat_CIS was analyzed into 1 assay endpoint. This assay endpoint, ATG_TCF_b_cat_CIS, was analyzed with bidirectional fitting relative to DMSO as the negative control and baseline of activity. Using a type of inducible reporter, measures of mRNA for gain or loss-of-signal activity can be used to understand the reporter gene at the transcription factor-level as they relate to the gene TCF7 and TCF7L2 and LEF1 and TCF7L1. Furthermore, this assay endpoint can be referred to as a primary readout, because this assay has produced multiple assay endpoints where this one serves a reporter gene function. To generalize the intended target to other relatable targets, this assay endpoint is annotated to the dna binding intended target family, where the subfamily is HMG box protein.
Human liver HepG2 cells are transiently transfected with multiple reporter transcription units (MRTUs) in 6-well plates using FuGene 6 reagent (Roche; 3 ml FuGene/1 mg DNA). The MRTU constructs are regulated by a cis-regulating element (promoter). […] A major difference between the CIS and TRANS system is that in CIS activities of endogenous TFs are measured, whereas the TRANS assay evaluates changes in activities of exogenous, chimeric NR-Gal4 proteins. […] At the end of 24 hour incubation, total RNA was isolated using TriZol reagent (Invitrogen). The isolated RNA is then reverse-transcribed using oligo(dT) primer and Mo-MLV reverse transcriptase (Invitrogen) with DNAse I (Ambion) treatment for 30 min. The one-tenth of the produced cDNA was amplified by PCR using Taq DNA polymerase (Invitrogen) and two reporter sequence-specific primers. The PCR products were fluorescently labeled by primer extension with 6-arboxyfluorescein (6-FAM) 5'-labeled reporter sequence-specific primer (2 min at 95 C, 20 s at 68 C and 10 min at 72 C) and these products were digested with 5U of HpaI (New England Biolabs) for 2h at 37 C. The fragments were purified using Qiaquick PCR columns (Qiagen), analyzed on an ABI 3130xL genetic analyzer (Applied Biosystems) with peak positions identified by using a set of X-rhodamine (ROX)-labeled MapMarker1000 molecular weight standards (BioVentures). The raw capillary electrophoresis data was processed using Attagraph software (Attagene).

Row | Structure (SMILES) | AC50 | outcome
1 | CCN1CCC2(CC1)COc1cc3c(cc12)N(C(=O)c1ccc(-c2ccc(-c4nnc(C)o4)cc2C)cc1)CC3 | 6.25 µM (active) | –
2 | BrCCBr | – | inactive
3 | C[C@@H]1C[C@@H]([C@H](O)CC2CC(=O)NC(=O)C2)C(=O)[C@@H](C)C1 | 8.48 µM (active) [middle of 4 runs] | –
4 | Nc1cccc2ccccc12 | – | inactive
5 | COP(=S)(OC)Oc1c(Cl)cc(C)cc1Cl | – | inactive
6 | CC(C)c1ccc(CO)cc1 | – | inactive
7 | ClCc1ccccn1 | – | inactive
8 | CCC(=O)c1ccccc1 | – | inactive
9 | Clc1ccc(COC(Cn2ccnc2)c2ccc(Cl)cc2Cl)cc1 (stereo not given) | – | inactive
10 | O=C(O)C(Cl)(Cl)Cl | – | inactive
11 | O=C1C2(Cl)C3(Cl)C4(Cl)C(Cl)(Cl)C5(Cl)C3(Cl)C1(Cl)C5(Cl)C24Cl (stereo not given) | 17.7 µM (active) | inactive
12 | CC(=[OH+])/C=C(/C)[O-].CC(=[OH+])/C=C(/C)[O-].CC(=[OH+])/C=C(/C)[O-].[Al] | – | inactive
13 | CCOP(=S)(OCC)SCSP(=S)(OCC)OCC | – | inactive
14 | c1cc[c]([Hg][c]2ccccc2)cc1 | – | inactive
15 | COc1ccccc1OC | – | inactive
16 | COc1ccc(OC)c(C=O)c1 | – | inactive
17 | N#CN=C(N)N | – | inactive
18 | CC(=O)c1cc(C(C)(C)C)cc2c1CCC2(C)C | – | inactive
19 | ClCc1cccnc1 | – | inactive
20 | Cl/C=C/Cl | – | inactive

Row | Structure (SMILES) | AC50 | outcome
21 | COP(=S)(OC)Oc1ccc(S(=O)(=O)N(C)C)cc1 | – | inactive
22 | N#Cc1ccccn1 | – | inactive
23 | CCOP(=S)(OCC)Oc1ccc(S(C)=O)cc1 (stereo not given) | – | inactive
24 | CC(C)c1cccc(C(C)C)c1O | – | inactive
25 | COc1cc2c(cc1OC)[C@@]13CCN4CC5=CCO[C@H]6CC(=O)N2[C@H]1[C@H]6[C@H]5C[C@H]43 | – | inactive
26 | CCCCCCCCc1ccc(O)cc1 | – | inactive
27 | Cc1ccccc1N | – | inactive
28 | Nc1ncc([N+](=O)[O-])s1 | – | inactive
29 | Cn1sc(Cl)cc1=O | – | inactive
30 | c1ccc(N=NNc2ccccc2)cc1 | – | inactive
31 | CCC(=O)C(CC(C)N(C)C)(c1ccccc1)c1ccccc1 (stereo not given) | – | inactive
32 | CCOC(=O)Nc1cccc(OC(=O)Nc2ccccc2)c1 | – | inactive
33 | Fc1ccc(C2(Cn3cncn3)OC2c2ccccc2Cl)cc1 (stereo not given) | – | inactive
34 | Nc1ccc(Cl)cc1C(=O)c1ccccc1 | 39.6 µM (active) | –
35 | Cc1cc(Cl)ccc1O[C@H](C)C(=O)O | – | inactive
36 | CCSC(C)CC1CC(=O)C(C(CC)=NOC/C=C/Cl)=C(O)C1 (stereo not given) | – | inactive
37 | CC1CN1P(=O)(N1CC1C)N1CC1C (stereo not given) | – | inactive
38 | C=CC#N | – | inactive
39 | ClCC(Cl)CCl | – | inactive
